Test results taken from PubChem BioAssay AID1851 (National Center for Advancing Translational Sciences (NCATS), 2009).
Values joined by “and” are separate entries in the source; they are usually repeats but may differ in a detail not shown here. Identical values can stand only once. The campaign covered roughly 16,000 compounds. About 5,800 (36%) were called active. Another 23% or so got no clear call; they are omitted. Calls come from the whole dose curve; as a rule, active = well fitted curve in the direction sought with a large enough effect; inconclusive = small, poorly fitted or top-dose-only effect, or effect the other way; inactive = no such curve, though single readings can be large or run the other way. Some of the results follow. The source holds several records for some structures; these can differ, active in one and inactive in another.

target: Cytochrome P450 2C19 (Homo sapiens) (UniProt P33261); experiment: Cytochrome panel assay with activity outcomes; details: recombinant CYP, pro-luciferin dealkylation, luminescence, p450-cyp2c19; series mostly up to 57.1 µM
% is set by controls: 0 for no effect and ±100 for the full control effect.

Chain of Cytochrome P450 2C19 (Homo sapiens) (P33261 whole entry, looked up): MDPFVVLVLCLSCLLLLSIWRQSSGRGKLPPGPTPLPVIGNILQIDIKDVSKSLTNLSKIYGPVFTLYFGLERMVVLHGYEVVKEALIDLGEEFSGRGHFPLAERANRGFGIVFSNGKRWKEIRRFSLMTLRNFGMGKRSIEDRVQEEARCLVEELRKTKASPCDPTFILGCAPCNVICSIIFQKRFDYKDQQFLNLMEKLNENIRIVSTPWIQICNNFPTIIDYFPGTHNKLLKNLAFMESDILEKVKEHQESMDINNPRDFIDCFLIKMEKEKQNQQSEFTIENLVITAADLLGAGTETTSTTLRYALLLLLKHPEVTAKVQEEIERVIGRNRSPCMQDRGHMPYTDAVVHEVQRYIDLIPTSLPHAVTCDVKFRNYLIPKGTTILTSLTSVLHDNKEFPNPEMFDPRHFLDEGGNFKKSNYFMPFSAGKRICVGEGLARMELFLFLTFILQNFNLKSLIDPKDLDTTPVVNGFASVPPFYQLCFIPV

| SMILES | AC50 | activity, negative = inhibition |
| --- | --- | --- |
| CCCn1nnnc1NC(=O)COc1ccc(Cl)cc1C | 7.94 µM (active) |  |
| COc1ccccc1CCn1c(=O)c(-c2ccc(F)cc2)nc2cncnc21 | 0.316 µM (active) |  |
| COc1ccc(C(C(=O)NC2CCCC2)N(C(=O)c2snc(-c3ccc(F)cc3)c2N)c2ccccc2)cc1 (centres undefined) | inactive |  |
| Cc1nc2cnc(N3CCNCC3)nc2n(-c2ccccc2)c1=O | inactive |  |
| CCN1CCN(C(=O)N[C@H](C(=O)N[C@@H]2C(=O)N3[C@@H]2SC(C)(C)[C@@H]3C(=O)O)c2ccccc2)C(=O)C1=O | inactive |  |
| Cc1ccc(C)c(S(=O)(=O)NCc2ccc(C(=O)N3CCC(Cc4ccccc4)CC3)cc2)c1 | 4.47 µM (active) |  |
| N=C(N)[C@H](N=Nc1ccccc1)C(N)=O |  | -26.2% [at 11.4 µM] (inactive) |
| COC(=O)C(NC(=O)c1ccccc1)=C1C=C(C)OC(C)=C1 | inactive |  |
| C[C@]1(O)CC[C@H]2[C@H]3CC=C4N5CCN=C5CC[C@@]4(C)[C@H]3CC[C@@]21C |  | 14.3% [at 11.4 µM] (inactive) |
| C[C@H]1CC(C)(C)C[C@@](OCCN2CCCCC2)(c2ccccc2)C1 |  | -2.08% [at 11.4 µM] (inactive) |
| Cc1ccc(C(=O)c2cn[nH]c2-c2cc(Cl)ccc2O)cc1 | 0.708 µM (active) |  |
| Cc1ccc2nc(NC(=O)CSc3nc4c(c(=O)n3C)SC(C)C4)sc2c1 (centres undefined) | 5.62 µM (active) |  |
| FC(F)(F)c1ccccc1-c1nccc(N2CCNCC2)n1 | inactive |  |
| COc1ccccc1-c1ccc2ncnc(NCc3cccnc3)c2c1 | 0.00794 µM (active) |  |
| CO[C@H]1COC(=O)[C@@H](C)COC(=O)[C@@H](COCc2ccccc2)NC(=O)C/C=C\[C@H]1C |  | 37.5% [at 11.4 µM] (inactive) |
| CC(=O)c1c(C)nc(-c2ccccc2)n1O | inactive |  |
| C[C@]1(OC(=O)/C=C\c2ccccc2)C[C@@H](O)[C@@]2(O)C=CO[C@@H](O[C@H]3O[C@@H](CO)[C@@H](O)[C@@H](O)[C@@H]3O)[C@H]21 | inactive |  |
| CC(CO)Nc1nc(SCc2ccccc2)nc2sc3c(c12)CCC3 (centres undefined) | 3.16 µM (active) |  |
| CCCCC[C@H](O)c1cccc(OCc2ccc3ccccc3n2)c1 | 6.31 µM (active) |  |
| c1cnc(N2CCN(Cc3ccc4c(c3)OCO4)CC2)nc1 | 2 µM (active) and 631 nM (active) and inactive |  |
| CN(C)CC/C=C1\c2ccccc2COc2ccccc21 | inactive |  |
| O=C(NCCC1=CCCCC1)C1CCCN(c2nc3ccccc3o2)C1 (centres undefined) | 2.82 µM (active) |  |
| CCCOc1ccc(-c2nc(N)n[nH]2)cc1 | inactive |  |
| O=C(Nc1ccc(F)cc1)c1cc(S(=O)(=O)N2CCCCC2)cs1 | 22.4 µM (active) |  |

| SMILES | AC50 | activity, negative = inhibition |
| --- | --- | --- |
| COc1ccc(Oc2c(Cl)cnn(-c3ccccc3)c2=O)cc1 | 2.24 µM (active) |  |
| CC(C/C=N/NC(=O)COc1cc(Cl)ccc1Cl)c1ccccc1 (centres undefined) | 0.447 µM (active) |  |
| CN1CCN(c2ncc3nc(-c4ccc(Cl)cc4)c(=O)n(C4CC4)c3n2)CC1 | inactive |  |
| COc1cc2ccc(=O)oc2cc1O | inactive |  |
| S=c1nc(-c2ccccc2)oc2c1CCCC2 | 15.8 µM (active) |  |
| N#Cc1cccc(NC(=O)N2CCC3(CC2)CCN(C(=O)c2csnn2)CC3)c1 | inactive |  |
| COc1ccc(NC(=O)CSc2ccc3c4c(cccc24)C(=O)c2ccccc2-3)cc1 | 0.708 µM (active) |  |
| COc1ccc2c(c1)c(CC(=O)O)c(C)n2C(=O)c1ccccc1 | inactive |  |
| COc1cc2c(C(=O)N3CCN(C)CC3)c(C)n(-c3ccccc3)c2cc1Br | 28.2 µM (active) |  |
| S=C(S)O[C@@H]1C[C@@H]2C[C@H]1[C@@H]1CCC[C@H]21 | 15.8 µM (active) |  |
| C=CCSc1nc2c(sc3nc(C)cc(C)c32)c(=O)[nH]1 | 6.31 µM (active) |  |
| O[C@H](CNc1ccccn1)c1ccccc1 |  | -7.78% [at 11.4 µM] (inactive) |
| O=C(/C=C\c1ccc(O)c(O)c1)O[C@@H](Cc1ccc(O)c(O)c1)C(=O)O | inactive |  |
| CC(=O)Nc1ccc(S(=O)(=O)N=S(C)C)cc1 |  | 14.7% [at 11.4 µM] (inactive) |
| NC(=O)Cn1c(=O)n(Cc2ccco2)c(=O)c2c3c(sc21)CCCCC3 | 2.82 µM (active) |  |
| O=S(=O)(c1ccccc1)c1cnn2c(C(F)(F)F)cc(-c3ccc(F)cc3)nc12 | inactive |  |
| CCn1c(SCC(=O)NC2CCCc3ccccc32)nnc1-c1cccs1 (centres undefined) | 7.94 µM (active) |  |
| COc1ccccc1OCC(=O)N/N=C1/SCC(=O)N1Cc1ccccc1 | 14.1 µM (active) |  |
| CCOc1ccc(C(=O)Nc2cnn(Cc3ccc(Cl)c(Cl)c3)c2)cc1 | 3.55 µM (active) |  |
| Cc1cc2c(c(=O)o1)[C@H](O)[C@H]1O[C@@H]1C2=O |  | -43.4% [at 11.4 µM] (inactive) |
| CCOc1ccc(N(CCC#N)S(=O)(=O)c2ccc(OC)cc2)cc1 | 3.55 µM (active) |  |
| COC(=O)[C@@]1(Cc2ccccc2)[C@@H]2C(=CC(=O)[C@H]2CC(=O)C(=O)N(C)C)CN1C(=O)c1ccccc1 | inactive |  |
| CN(Cc1ccccc1)c1nc(-c2ccc([N+](=O)[O-])cc2)nc2ccccc12 | inactive |  |
| C[C@@H](C[N+](C)(C)C)OC(N)=O | inactive |  |

| SMILES | AC50 | activity, negative = inhibition |
| --- | --- | --- |
| C=CC(=O)NC(C)(C)Cc1ccccc1 | 14.1 µM (active) |  |
| CN1CCC(=NNC(=O)CSCc2ccccc2)CC1 | 17.8 µM (active) |  |
| O=C1[C@H]2[C@H]3[C@H](O)[C@H](O)C/C(=N/OC[C@@H](O)COCc4ccco4)[C@@H]3CC[C@@H]2C(=O)N1Cc1ccc2c(c1)OCO2 |  | -24.6% [at 11.4 µM] (inactive) |
| COc1cc(N)c(Cl)cc1C(=O)CCC1CCN(CCNS(C)(=O)=O)CC1 | 10 µM (active) |  |
| O=C(OCc1ccc(Cl)cc1Cl)c1cccnc1Cl | 0.355 µM (active) |  |
| CCOc1ccc(NC(=O)C(=O)NCC2CCCN2CC)cc1 (centres undefined) | inactive |  |
| COc1ccc(S(=O)(=O)N2CC3C4C=CC(C4)C3C2)cc1 (centres undefined) | 0.891 µM (active) |  |
| O=C(CCCn1c(=S)[nH]c2cc3c(cc2c1=O)OCO3)N1CCN(c2ncccn2)CC1 | 22.4 µM (active) |  |
| CCCN1C(=O)C2(/C(=C(\O)c3ccc4c(c3)OCCO4)C(=O)C(=O)N2CCCOC)c2ccccc21 (centres undefined) | inactive |  |
| CCN(CC)CCOC(=O)C1(C2CCCCC2)CCCCC1 | inactive |  |
| Cc1c(O)c(=O)n(-c2ccccc2)n1C |  | -3.86% [at 25.6 µM] (inactive) |
| O=C(CSc1nc2ccccc2s1)N1c2ccccc2Sc2ccc(C(F)(F)F)cc21 | 4.47 µM (active) |  |
| C[C@@H](C(=O)O)[C@@H]1C[C@@]1(C)[C@@H](NC(=O)OCc1ccccc1)c1ccccc1 | inactive |  |
| C[C@H](C(=O)c1ccncc1)c1ccccn1 |  | -37.2% [at 11.4 µM] (inactive) |
| O=C1C2=CC[C@H]3C(=O)N(c4cccc(Oc5ccccc5)c4)C(=O)[C@@H]3[C@@H]2[C@H](O)[C@@H]2O[C@H]12 |  | 2.5% [at 11.4 µM] (inactive) |
| S=C1N(c2ccccc2)C(c2ccc(Cl)cc2)N2CCCN12 (centres undefined) | 2.24 µM (active) |  |
| CCOC(=O)CCN1C(=O)[C@H]2[C@H]3[C@H](O)[C@H](O)C/C(=N/OC/C=C(\C)CCC=C(C)C)[C@@H]3CC[C@@H]2C1=O |  | 6.34% [at 11.4 µM] (inactive) |
| O=C(CCc1ccccc1)NNC(=O)C1CCCCC1 | 25.1 µM (active) |  |
| Clc1ccccc1-c1nc(NC2CCNCC2)c2ccccc2n1 | inactive |  |
| COCC(C)NCc1cccc(C)c1 (centres undefined) | inactive |  |
| OC(COCc1ccccc1)Cn1cnc2ccccc21 (centres undefined) | 14.1 µM (active) |  |
| CN=C(NC#N)Nc1ccc(C2=NNC(=O)C[C@@H]2C)cc1 | inactive |  |
| CN(CC(=O)O/N=C(\N)c1ccccn1)S(=O)(=O)c1ccccc1 | inactive |  |
| O=C(Nc1ccc2oc(-c3ccccc3F)nc2c1)c1ccc2c(c1)OCCO2 | 3.98 µM (active) |  |

| SMILES | AC50 | activity, negative = inhibition |
| --- | --- | --- |
| Cc1cccc(OCCCCCn2ccnc2)c1 | 0.0398 µM (active) |  |
| C[C@@](O)(CNS(=O)(=O)c1ccccc1)c1ccccc1 | 1 µM (active) |  |
| CCCCNC(=S)NNC(=O)c1sccc1C | 0.794 µM (active) |  |
| CC(C)Oc1ccc(C2CC(=O)NC3=C2C(=O)CCC3)cc1 (centres undefined) | 22.4 µM (active) |  |
| O=C(Nc1c(C(=O)N2CCCCC2)cnn1-c1ccccc1)c1ccco1 | inactive |  |
| CC(C)NC(=O)N1CCCC2(CCN(C(=O)c3ccncc3)CC2)C1 | inactive |  |
| COc1cc(NC(=O)c2ccccc2)c(OC)cc1NC(=O)CN1CCN(c2ccccn2)CC1 | 17.8 µM (active) |  |
| N#Cc1ccc(CN2CCC3(CC2)CCN(C(=O)c2cc(C(F)(F)F)cc(C(F)(F)F)c2)CC3)cc1 | inactive |  |
| O=C(Oc1ccccc1)N1CCC[C@@]2(CCN(c3ccncc3)C2)C1 | 5.01 µM (active) |  |
| COc1cccc(Cn2c(=O)c(-c3cccs3)nc3cnc(OCc4ccccc4)nc32)c1 | inactive |  |
| COc1cccc(N2CCN(C(=S)Nc3cccc(C)c3)CC2)c1 | 7.94 µM (active) |  |
| COCCNc1cc(-c2ccccc2CN(C)C)ncn1 | inactive |  |
| Cc1ccccc1-c1nc(N(C)Cc2ccco2)c2ccccc2n1 | 10 µM (active) |  |
| Cc1ccnc2nc(C(=O)OCC(=O)Nc3ccc4c(c3)OC(F)(F)O4)nn12 | inactive |  |
| CCCC[C@@H]1C[C@H]1C(NC(=O)c1cccnc1)c1ccc(Cl)cc1 (some centres undefined) | 2 µM (active) |  |
| C[C@@H](CC(=O)O)[C@@H](N)C(=O)O | inactive |  |
| Cc1ccc(S(=O)(=O)N[C@H]2COC(=O)C/C=C\[C@H](C)[C@@H](NS(=O)(=O)c3ccc(C)cc3)COC(=O)C/C=C\[C@@H]2C)cc1 |  | 18.4% [at 11.4 µM] (inactive) |
| CC[N+](C)(CC)CCOC(=O)C1c2ccccc2Oc2ccccc21 |  | 2.44% [at 25.6 µM] (inactive) |
| O=S(=O)(c1ccccc1S(=O)(=O)N1CCCCC1)N1CCCCC1 | 22.4 µM (active) |  |
| CCC1=NN(C(=O)CCc2ccccc2)C(O)(C(F)(F)F)C1 (centres undefined) | 0.224 µM (active) |  |
| Cc1nnc(SCC(=O)NCC2CCCCC2)n(N)c1=O | inactive |  |
| CC(C)(C(=O)c1cccnc1)c1cccnc1 | inactive |  |
